Screening results (PubChem)
Efflux pump mplx: blocks antifungal efflux pumps in multiplex yeast assay. 330,000 compounds, 0.44% hits. inhibition, % at 10 µM. S. cerevisiae Candida pump triplex, Nile Red efflux;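 active = plate passing quality check with inhibition over a set limit, or well fluorescence over plate mean plus 4 SD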;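 note: Nile Red retained in pooled yeast measured as flow cytometry median fluorescence; higher means more Nile Red kept so more efflux inhibition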
Rce1 inh: inhibitors of yeast Ras-converting enzyme; 290,000 compounds, 0.27% hits; yeast membranes, quenched prenylated peptide cleavage fluorescence; Q03530; calls only;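 active = fall in fluorescence gain of 50% or more versus controls, with final raw signal at or below 3038400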
Target sequence (Q03530 whole entry, looked up): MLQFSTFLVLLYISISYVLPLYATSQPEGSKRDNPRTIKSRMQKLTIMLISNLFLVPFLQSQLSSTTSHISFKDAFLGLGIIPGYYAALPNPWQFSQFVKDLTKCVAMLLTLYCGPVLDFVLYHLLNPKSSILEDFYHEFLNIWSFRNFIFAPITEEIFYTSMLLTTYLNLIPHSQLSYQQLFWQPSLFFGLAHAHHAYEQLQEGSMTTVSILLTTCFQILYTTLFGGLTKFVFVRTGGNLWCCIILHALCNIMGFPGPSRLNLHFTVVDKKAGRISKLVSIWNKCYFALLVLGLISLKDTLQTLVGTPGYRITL
V-ATPase pHluor: yeast V-ATPase proton transport regulation by pHLuorin. AID 504577. response, % at 10 µM. 350,000 compounds, 0.37% hits. S. cerevisiae, pHLuorin cytosolic pH fluorescence; in the data active = response mostly above about 7.3%, no sharp cut-off; inactive = mostly below about 5.4%; note: actives read high
GC-B act: GC-B (human) receptor activation | P20594 | HEK293-GC-B cells, CNP EC30, cGMP TR-FRET; 0% at EC30 CNP, 100% saturating CNP | activation, % at 10 µM | 370,000 compounds, 0.11% hits | AID 1920062;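 active = activation at 10 µM reaching about 35% in either raw or pattern-adjusted values, limit read from the data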
NPR1 activator: GC-A (human) enzyme activation. HEK293 GC-A cells, cGMP TR-FRET, EC30 ANP; 0% at EC30 ANP, 100% saturating ANP. 370,000 compounds, 0.14% hits. P16066. activation, % at 10 µM; in the data active = activation above about 40%
NSD2 inh: inhibitors of human histone methyltransferase NSD2; AID 743445; NSD2 peptide methylation, AlphaScreen, 120 min; O96028; inhibition, % at 12.5 µM; 310,000 compounds, 0.54% hits; in the data active = inhibition above about 50%
Alpha artifact: interferes with AlphaScreen signal, flagging NSD2 false positives; shares compounds with NSD2 inh; AlphaScreen artifact counterscreen, preloaded methylated H4 peptide; AC35, µM (doses to about 10 µM); 1,500 compounds, 9.4% hits; call rule not given here
Each line names hits and unclear results; the compound was inactive in the other large screens (follow-up assays come after a bar, where shown). Rows were chosen to be rich in hits. Some 1.6% of all compounds tested hit in one or more screens of this group.

CN(C)c1ccc(C=c2c3ccccc3n3c2c2c([n+]3C)CCCC2)cc1	NSD2 inh 71.3 (no result: Efflux pump mplx, Rce1 inh) | Alpha artifact 4.45µM
CCc1cc(OCCN2C(=O)NC(C)(C)C2=O)ccc1Cl	NSD2 inh 72 | Alpha artifact inactive
CCCCCSc1nncc(=O)[nH]1	none
CCNC(=O)C1CCCN(C(=O)c2ccccc2OC(F)(F)F)CC1 (stereo not given)	NSD2 inh 60.3 (no result: Efflux pump mplx, Rce1 inh, V-ATPase pHluor) | Alpha artifact inactive
COC(=O)c1cc(Br)c(=O)n(-c2ccccn2)c1	none
Fc1cccc(CNC(=S)OC2CCC23CCC(c2ccccc2)CC3)c1 (stereo not given)	none (no result: Efflux pump mplx, Rce1 inh, V-ATPase pHluor, NSD2 inh)
Cc1ccc2c(c1)N(CCCC(=O)NCc1cccs1)C(=O)CO2	none (no result: Efflux pump mplx, Rce1 inh, V-ATPase pHluor)
O=c1c2cnn(-c3ccccc3)c2nc(-c2ccco2)n1-c1ccccc1	NSD2 inh 115.4 | Alpha artifact inactive
Cc1cccnc1Nc1nc(-c2ccc(O)c(O)c2)cs1	NSD2 inh 51 | Alpha artifact inactive
CC(C)(C)c1[nH]nc2c1C(C1C=CCCC1)C(C#N)=C(N)O2 (stereo not given)	NSD2 inh 126.6 | Alpha artifact inactive
CC(=O)c1cc(-c2ccccc2-c2ccccc2)c(=O)n2c1CCC2	none (no result: Efflux pump mplx, Rce1 inh, V-ATPase pHluor, NSD2 inh)
Cc1ccc(S(=O)(=O)N2CCN(C(=O)c3cccc(F)c3)CC2)cc1	none
COc1cc(/C=C2\C(=O)ON=C2c2ccc(Cl)cc2)ccc1O	NSD2 inh 60.9 | Alpha artifact inactive
Cc1cc(C)cc(C(=O)OCCN(C)C2CN(Cc3cn(Cc4ccccc4C(F)(F)F)nn3)S(=O)(=O)C2)c1 (stereo not given)	none (no result: Efflux pump mplx, Rce1 inh, V-ATPase pHluor, NSD2 inh)
COC(=O)c1nc(N)sc1-c1ccc(OC)cc1	none
COC(=O)C1=CNC=C(C(=O)OC)C1c1ccccc1Cl	none (no result: Rce1 inh, NSD2 inh)
CCn1c2ccccc2c2cnc(N=CN(C)C)c(C#N)c21	none
COc1ccc(OC)c(Cc2nnc(CCC(=O)N3CCCCC3)o2)c1	none
c1ccc(Nc2ccccn2)cc1	none
O=C(OCC(=O)N1CCOCC1)c1ccc(Br)cc1	NSD2 inh 64 | Alpha artifact inactive
Cc1cccc(C)c1OCC(O)CNS(=O)(=O)c1ccccc1C(=O)N1CCCCC1 (stereo not given)	NSD2 inh 105 | Alpha artifact inactive
CCCCCN1CCCCC(NC(=O)c2ccc(C)cc2)C1=O (stereo not given)	none (no result: Efflux pump mplx, Rce1 inh, V-ATPase pHluor, NSD2 inh)
O=C1c2ccccc2C(=O)c2c1cccc2N(CCO)CCO	none
CC(C)NC1CCC(Nc2ccnc3cc(Cl)ccc23)CC1 (stereo not given)	NSD2 inh 81 (no result: Efflux pump mplx, Rce1 inh) | Alpha artifact inactive
CN1C(=O)C(CCC(=O)O)NC1=S (stereo not given)	NSD2 inh 76.7 | Alpha artifact inactive
O=C(O)c1cc(N/N=C/c2ccc3c(c2)OCCO3)ccc1Cl	none (no result: Rce1 inh)
COc1ccc(C(=O)C2CCN(c3ncnc4sccc34)CC2)cc1	none (no result: Efflux pump mplx, Rce1 inh, V-ATPase pHluor)
CCOCCCNC(=O)Cn1cc2c(n1)-c1c(oc(C(=O)N3CCCC3)c1C)CC2	NSD2 inh 97.1 (no result: Efflux pump mplx, Rce1 inh) | Alpha artifact inactive
CCOC(=O)C1=C(C)N=c2s/c(=C/c3cccc([N+](=O)[O-])c3O)c(=O)n2C1c1ccccc1 (stereo not given)	NSD2 inh 63 | Alpha artifact 8.7µM
CCOC(=O)c1sc(-c2ccc(F)cc2)cc1N	none
O=C(NCc1ccc(F)c(F)c1)C1C2C=CC3(CN(Cc4ccccc4)C(=O)C13)O2 (stereo not given)	none (no result: Efflux pump mplx, Rce1 inh, V-ATPase pHluor)
O=C(NC1=C(NC2CCS(=O)(=O)C2)C(=O)c2ccccc2C1=O)c1ccccc1 (stereo not given)	NSD2 inh 109.0 | Alpha artifact inactive
O=C(O)CN1C(=O)/C(=C\c2cccc(OCc3ccc(F)cc3)c2)SC1=S	NSD2 inh 54.4 | Alpha artifact inactive
CC(C(=O)Nc1ccc(O)cc1C(=O)O)N1C(=O)/C(=C\c2cccs2)SC1=S (stereo not given)	NSD2 inh 83 | Alpha artifact inactive
